Experimental data reported in PubChem BioAssay (NCI).
“And” between values parts separate entries of the source, which are not always exact repeats. Equal values may be shown once. Compounds without any hit were thinned out: in the full panel of roughly 79,000, 15% have a hit. Cut-off read from the data, not from the text of the source: active = growth inhibition above about 70%; inactive = the rest. Where a SMILES comes first, the peptide text is derived from it. The star is where a group is joined. Cbz = O=C(OCc1ccccc1)*

Legend:
[1] = NCI Yeast Anticancer Drug Screen. Data for the rad50 strain (AID 155);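 note: 0% = growth of vehicle-only cultures of the same strain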; settings: S. cerevisiae rad50 strain growth inhibition, hits give high values; at 50.0 µM unless noted
Method in brief: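 Growth of the mutant yeast was measured after compound exposure and referenced to vehicle-treated cultures.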

[2] = NCI Yeast Anticancer Drug Screen. Data for the mec2-1 strain (AID 157); settings: S. cerevisiae mec2-1 strain, hits give high values; at 50.0 µM unless noted
Method in brief: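 Using mec2-1 yeast: add compound, measure growth, express inhibition versus vehicle-treated cultures.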

[3] = NCI Yeast Anticancer Drug Screen. Data for the sgs1 mgt1 strain (AID 161);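 note: 0% = growth of cultures given vehicle only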; settings: S. cerevisiae sgs1 mgt1 strain, hits give high values; at 50.0 µM unless noted
Method in brief: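 Growth of a repair-deficient yeast mutant was monitored after compound treatment and expressed as inhibition relative to vehicle-treated cultures.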

[4] = NCI Yeast Anticancer Drug Screen. Data for the cln2 rad14 strain (AID 165);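 note: 0% = growth equal to vehicle treated cultures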; settings: S. cerevisiae cln2 rad14 strain, hits give high values; at 50.0 µM unless noted
Method in brief: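 Yeast strain cln2 rad14, bearing defects in cell cycle control and DNA repair, serves as the test system; values reflect growth inhibition compared with vehicle.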

[5] = NCI Yeast Anticancer Drug Screen. Data for the bub3 strain (AID 167); settings: S. cerevisiae bub3 mutant strain, hits give high values; at 50.0 µM unless noted
Method in brief: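 Whole-cell yeast assay. The mutant strain was incubated with compounds, and growth inhibition was determined by comparison with vehicle-treated cells.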

[6] = NCI Yeast Anticancer Drug Screen. Data for the mlh1 rad18 strain (AID 175); settings: S. cerevisiae mlh1 rad18 strain growth inhibition, hits give high values; at 50.0 µM unless noted
Method in brief: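 Steps: expose repair-defective yeast to compound; measure growth; express inhibition against vehicle-treated controls.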

Measured: growth inhibition

COC(=O)C(Cc1nc2ccc(Cl)cc2[nH]c1=O)/C(=N\N)C(=O)Nc1cc(C)c(Cl)cc1S(=O)(=O)O (stereo unspecified)
inactive: [1] 24.9% | [2] -2% | [3] 5.5% | [4] -70.3% | [5] -3.35% | [6] 5.95%

CC(=O)CCC(C)C1CCC2C3CCC4CCCCC4(C)C3CCC12C (stereo unspecified)
inactive: [1] 7.4% | [2] -3.05% | [3] -7.75% | [4] 13.8% | [5] -2.15% | [6] -1.8%

Cc1ccc(O)c(-c2ccnn2-c2ccccc2)c1
inactive: [1] 20.5% | [2] 33.9% | [3] 15.1% | [4] -10.8% | [5] 5.25% | [6] 35.8%

O=C1c2ccccc2-c2c1c1ccccc1c(=O)n2-c1ccccc1
inactive: [1] -1.7% | [2] -26.1% | [3] 6% | [4] -5.85% | [5] -13.6% | [6] -51.6%

CNC(CCCCC1CCCCC1)C(=O)O (stereo unspecified)
inactive: [1] 8.2% | [2] 3.4% | [3] 12.1% | [4] -10.8% | [5] -8.2% | [6] -0.2%

CC(C)(C)COB(OCC(C)(C)C)OCC(C)(C)C
inactive: [1] -2.8% | [2] -13.2% | [3] 3.55% | [4] -29.1% | [5] -9.55% | [6] -15.2%

CCOC(Cn1ccc[n+]1CC(=O)c1ccccc1)OCC
inactive: [1] 0.9% | [2] -5.25% | [3] -10.8% | [4] -21.6% | [5] -5.75% | [6] 9.1%

COc1ccc(N2C(=O)C/C(=C/c3ccc(C(C)C)cc3)C2=O)cc1
inactive: [1] 9.35% | [2] -0.05% | [3] 11.9% | [4] -60% | [5] -13.8% | [6] 9.15%

N#C/C(=C\c1ccco1)C1CCC([N+](=O)[O-])CC1 (stereo unspecified)
inactive: [1] -5.05% | [2] -1.5% | [3] 4.35% | [4] -101% | [5] 2.85% | [6] -4.85%

O=[N+]([O-])c1ccc(Sc2ncnc3c2ncn3C2OC(CO)C(O)C2O)c2nonc12 (stereo unspecified)
inactive: [1] 3.05% | [2] -12.4% | [3] -2.4% | [4] 16.1% | [5] -2.95% | [6] 33.2%

COc1cc2c(cc1OC)C1C(C)c3ccc(OC)c(OC)c3CN1CC2 (stereo unspecified)
inactive: [1] 0.65% | [2] -43% | [3] -3.25% | [4] -0.95% | [5] -29.6% | [6] -8.6%

CCC(C(=O)O)C(=O)O.[NH2-].[NH2-].[Pt+2]
inactive: [1] 11.8% | [2] -6.6% | [3] -11.1% | [4] 14.1% | [5] -9.55% | [6] 2.4%

COC(=O)c1ccccc1OC
inactive: [1] 20.1% | [2] 15.8% | [3] -2.2% | [4] 6.75% | [5] -2.05% | [6] 3.1%

C=C1C(=O)O[C@@H]2C[C@@]3(C)[C@H](O)CCC(=C)[C@@H]3C[C@H]12
inactive: [1] -4.65% | [2] 25.1% | [3] 3.95% | [4] 17.1% | [5] 19.6% | [6] 5.5%

CCOC(=O)c1ccc(-c2ccc(Cl)cc2)[nH]1
inactive: [1] -7.3% | [2] 0% | [3] -3% | [4] 2.45% | [5] 34% | [6] 3.2%

CNC(=S)C#N
inactive: [1] -21.8% | [2] -14.4% | [3] -15.3% | [4] 11.9% | [5] -13% | [6] 0.1%

C/C(=N\N/C=N/S(=O)(=O)c1ccccc1)c1ccccc1
inactive: [1] -12.2% | [2] 4.55% | [3] -6.35% | [4] 5.6% | [5] 0.55% | [6] -1.55%

C[n+]1c(SCC(=O)O)sc2ccccc21
inactive: [1] -28.8% and 1.2% | [2] -46.3% and 10.1% | [3] 3.7% and 19.6% | [4] 14.9% and 6.5% | [5] -26.6% and 34.2% | [6] 5.7% and 22.9%

O=C(Oc1ccccc1)C(=O)Oc1ccccc1
inactive: [1] -20.6% | [2] -24.9% | [3] -8.75% | [4] -15.4% | [5] -0.1% | [6] 6.4%

COC(=O)C1NC(=O)C(N2C(=O)c3ccccc3C2=O)=CSC1(C)C (stereo unspecified)
inactive: [1] -15.8% | [2] -3.05% | [3] 1.15% | [4] -11.6% | [5] -48% | [6] -7.2%

Cn1c2ccc(Cl)cc2c2ccc3c(c21)C(=O)C=CC3=O
inactive: [1] -21.9% | [2] -33% | [3] -18.3% | [4] 14.2% | [5] -25.2% | [6] -8.05%

CC1(C)OC2OC3C(Br)C(=O)OC3C2O1 (stereo unspecified)
inactive: [1] 14.8% | [2] -8.45% | [3] 24.7% | [4] 9.65% | [5] 24.1% | [6] 26.2%

C[n+]1c(/C=C\C=C\c2ccccc2)sc2ccccc21
inactive: [1] 16.6% | [2] 2.05% | [3] 16.1% | [4] 18.1% | [5] 3% | [6] 11.2%

CC(C)=C1C2C(C13C(=O)OC(C)(C)OC3=O)C2(C)C (stereo unspecified)
inactive: [1] -10.5% | [2] -16.9% | [3] -11.6% | [4] 7.9% | [5] -21.6% | [6] -9.2%

CC(C(=O)O)N1C(=O)CNC1=O (stereo unspecified)
inactive: [1] -1.85% | [2] -4.05% | [3] 1.15% | [4] -37.6% | [5] 1.25% | [6] -12.8%

CCCCOC(=O)C(C)OC(=O)C(C)Oc1cc(Cl)c(Cl)cc1Cl (stereo unspecified)
inactive: [1] -1.65% | [2] -3.95% | [3] 0.3% | [4] 16.9% | [5] 3.9% | [6] -0.8%

O=C1c2c(Br)sc(Br)c2C(NC(=O)C(F)(F)F)C1O (stereo unspecified)
inactive: [1] 10.3% | [2] 18.3% | [3] -12.3% | [4] -11% | [5] 3.95% | [6] -27.4%

COC(=O)C1=Nc2c(C)nn(-c3ccccc3)c2N=C(c2ccc([N+](=O)[O-])cc2)C1
inactive: [1] -18.4% | [2] 0.6% | [3] -0.55% | [4] -67.1% | [5] -34% | [6] 10.3%

COc1ccc(C)cc1NC(=O)Nc1ccccc1F
inactive: [1] 6.9% | [2] 15.2% | [3] 6.15% | [4] 3.3% | [5] -0.4% | [6] 5.15%

COCc1cccc2ccnc(COC)c12
inactive: [1] -8.2% | [2] 2.45% | [3] 5.95% | [4] 9.4% | [5] -8.35% | [6] 5.25%

CCS(=O)(=O)C(CCCl)S(=O)(=O)CC
inactive: [1] 2.45% | [2] 0.9% | [3] 16.4% | [4] 8.55% | [5] 17.4% | [6] 13.9%

O=c1[nH]n(Cc2ccccc2CCl)c2ccc([N+](=O)[O-])cc12
inactive: [1] 24.1% | [2] 13.3% | [3] -10.8% | [4] 24% | [5] 4.1% | [6] 3.7%

CC(Br)CCCBr (stereo unspecified)
inactive: [1] -19.1% | [2] -5.65% | [3] -21.1% | [4] -22.4% | [5] -4.5% | [6] -13.8%

CCOC=Nc1ccc(-n2cnc3c(Cl)ncnc32)cc1C
inactive: [1] 1.1% | [2] -4.45% | [3] -16.6% | [4] -6.2% | [5] -1% | [6] -17.2%

Cc1ccc(O)cc1N(C)C
inactive: [1] -18.4% | [2] -3.95% | [3] -12.7% | [4] -35% | [5] -6.25% | [6] -3.65%

COc1ccc(C(=O)C(=O)c2ccccc2Cl)cc1
inactive: [1] 11.4% | [2] 14.9% | [3] 9.55% | [4] 13.3% | [5] 17.8% | [6] 10.9%

O/N=C/c1ccco1
inactive: [1] 1.2% | [2] -9.85% | [3] 7.75% | [4] -1.15% | [5] -6.55% | [6] 16.1%

COc1cc2c(cc1OC)C(=O)c1nccc3ccc(OC)c(c13)O2
inactive: [1] -0.35% | [2] 17.1% | [3] 23.3% | [4] 4.75% | [5] 16.6% | [6] 16.6%

NC(=O)CSc1c2cc(O)ccc2nc2ccc(O)cc12
inactive: [1] -17.8% | [2] -6.95% | [3] -12.6% | [4] 37.5% | [5] -19.4% | [6] 26.7%

N#CC(C(=O)NN)C1CCCCC1 (stereo unspecified)
inactive: [1] -0.85% | [2] -22% | [3] -2.95% | [4] -0.1% | [5] -33.8% | [6] -11.7%

NC(=O)C(Cc1ccccc1)NC(=O)C(Cc1ccccc1)NC(=O)C(Cc1ccccc1)NC(=O)OCc1ccccc1 (stereo not drawn) (Cbz-Phe-Phe-Phe-NH2; configuration not given here)
inactive: [1] 25.6% | [2] 7.8% | [3] 17.6% | [4] -12% | [5] -5.2% | [6] 21.9%
